From PubChem BioAssay (Tox21)
Values without a mark were called inactive. Inconclusive results are not listed. Entries that show only a call come without a potency. The source made the active and inactive calls. Unless noted, the call rests on the fitted dose curve; in most records, active means well fitted curve in the direction sought with a large enough effect in the repeat runs; inconclusive means weak or mixed curves; inactive means no such curve, though single readings can be large; an effect the other way counts as inactive or inconclusive.

Legend:
[1] = qHTS assay for small molecule agonists of the p53 signaling pathway (AID 651631; calls by dose curve; further: nearly all actives have a fitted effect of over 15% in size)
Method in brief: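 Read-out is beta-lactamase FRET fluorescence measured 2 h after substrate addition at room temperature, in HCT-116 cells with a p53 response element-driven reporter exposed to compounds for 16 h at 37 °C.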

[2] = qHTS assay for small molecules that induce genotoxicity in human embryonic kidney cells expressing luciferase-tagged ATAD5 (AID 651632); further: nearly all actives have a fitted effect of over 15% in size
Method in brief: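 Quantitative HTS in HEK293T expressing luciferase-tagged ATAD5, whose levels rise upon DNA damage. Exposure ran 16 hr at 37C and 5% CO2, with luminescence read 30 min after Amplite addition at room temperature.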

[3] = qHTS assay for small molecule agonists of the p53 signaling pathway - cell viability (AID 651633; calls by dose curve;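 further: p53RE-bla HCT reporter cells with a stable beta-lactamase p53 reporter; series mostly up to about 83 µM; nearly all actives have a fitted effect of over 30% in size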)
Method in brief: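 p53RE-bla cells were treated with compound for 16 hours at 37 C. Cytotoxicity was then measured as CellTiter-Glo luminescence after 30 min at room temperature.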

[4] = qHTS assay for small molecules that induce genotoxicity in human embryonic kidney cells expressing luciferase-tagged ATAD5 - cell viability (AID 651634; calls by dose curve; further: nearly all actives have a fitted effect of over 25% in size)
Method in brief: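 After 15.5 hr incubation with compound at 37C, 5% CO2, HEK293T ATAD5-luciferase cells received CellTiter-Fluor reagent; fluorescence intensity was quantified following 30 min at 37C.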

[5] = qHTS assay for small molecule disruptors of the mitochondrial membrane potential - cell viability (AID 720634; calls by dose curve;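 further: human HepG2 liver cancer cells; series mostly up to about 83 µM; nearly all actives have a fitted effect of over 20% in size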)
Method in brief: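 ATP-based luminescent viability readout (CellTiter-Glo, 30 min, room temperature) in HepG2 cells multiplexed with the m-MPI membrane potential dye; compound exposure lasted 1 hr at 37 C.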

[6] = qHTS assay to test for compound auto fluorescence at 590 nm (red) in HepG2 cells (AID 720674)
Method in brief: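 Seeding: 2,000 HepG2 cells/well, MEM/10% FBS, overnight 37 C. Dosing: compound vs DMSO. Incubation: 1 hr, 37 C, 5% CO2. Read: fluorescence 540 ex/590 em, Rose Bengal sodium as red reference.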

[7] = qHTS assay to test for compound auto fluorescence at 535 nm (green) in HepG2 cells (AID 720675)
[8] = qHTS assay to test for compound auto fluorescence at 460 nm (blue) in HEK293 cells (AID 720678)
Method in brief: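 Cells were seeded and left to adhere for 4-5 hr at 37C. Compounds were then pin-transferred. After an overnight incubation at 37C under 5% CO2, intrinsic fluorescence at 405/460 nm was measured and referenced to triamterene.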

[9] = qHTS assay to test for compound auto fluorescence at 590 nm (red) in HEK293 cells (AID 720679)
Method in brief: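 Each well held 2,000 HEK293 cells in medium containing 10% dialyzed FBS. Following 4-5 hr attachment at 37C, 23 nL test compound or DMSO was added; plates sat overnight, and red fluorescence (540/590nm) was recorded.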

[10] = qHTS assay to test for compound auto fluorescence at 535 nm (green) in HEK293 cells (AID 720680)
[11] = qHTS assay to test for compound auto fluorescence at 460 nm (blue) in HEK293 cell free culture (AID 720681)
Method in brief: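 Compounds were added to cell-free DMEM with 10% FBS and fluorescence read directly. The blue channel used 405 nm excitation and 460 nm emission, with triamterene as the reference fluorophore.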

[12] = qHTS assay to test for compound auto fluorescence at 535 nm (green) in HEK293 cell free culture (AID 720682)
Method in brief: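 Fluorescein serves as the green reference fluorophore; each compound's intrinsic emission at 535 nm (excitation 485 nm) is reported as an equivalent amount of that dye, measured in serum-containing DMEM without cells.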

[13] = qHTS assay to test for compound auto fluorescence at 590 nm (red) in HEK293 cell free culture (AID 720683)
Method in brief: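 Cell-free wells of DMEM with 10% FBS received compound, and intrinsic fluorescence was read at excitation/emission 540/590 nm. Values expressed as equivalence to Rose Bengal sodium.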

[14] = qHTS assay to test for compound auto fluorescence at 590 nm (red) in HepG2 cell free culture (AID 720684)
Method in brief: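 Rose Bengal sodium served as the reference for red signal. Test compounds were dispensed into serum-containing MEM (10% FBS) without cells, and plates were read at 540/590 nm.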

[15] = qHTS assay to test for compound auto fluorescence at 460 nm (blue) in HepG2 cell free culture (AID 720685)
Method in brief: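 Cell-free plates of MEM plus 10% FBS received 23 nL compound or DMSO vehicle; blue-channel (405/460 nm) intensity scored against triamterene as reference fluorophore.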

[16] = qHTS assay to test for compound auto fluorescence at 535 nm (green) in HepG2 cell free culture (AID 720686)
[17] = qHTS assay to test for compound auto fluorescence at 460 nm (blue) in HepG2 cells (AID 720687)
Method in brief: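 HepG2 cells in MEM with 10% FBS, attached overnight at 37 C, were exposed to compound or DMSO for 1 hr at 37 C, 5% CO2. Blue fluorescence was read at 405/460 nm, with triamterene as reference fluorophore.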

[18] = target: Glucocorticoid receptor (Homo sapiens) (UniProt P04150); assay: qHTS assay to identify small molecule agonists of the glucocorticoid receptor (GR) signaling pathway (AID 720691; active means well fitted activation curve with a large enough effect in the signal ratio in the repeat runs, not every such curve was filed as active; the % refers to the signal ratio)
Glucocorticoid receptor (Homo sapiens), sequence (P04150 whole entry, looked up): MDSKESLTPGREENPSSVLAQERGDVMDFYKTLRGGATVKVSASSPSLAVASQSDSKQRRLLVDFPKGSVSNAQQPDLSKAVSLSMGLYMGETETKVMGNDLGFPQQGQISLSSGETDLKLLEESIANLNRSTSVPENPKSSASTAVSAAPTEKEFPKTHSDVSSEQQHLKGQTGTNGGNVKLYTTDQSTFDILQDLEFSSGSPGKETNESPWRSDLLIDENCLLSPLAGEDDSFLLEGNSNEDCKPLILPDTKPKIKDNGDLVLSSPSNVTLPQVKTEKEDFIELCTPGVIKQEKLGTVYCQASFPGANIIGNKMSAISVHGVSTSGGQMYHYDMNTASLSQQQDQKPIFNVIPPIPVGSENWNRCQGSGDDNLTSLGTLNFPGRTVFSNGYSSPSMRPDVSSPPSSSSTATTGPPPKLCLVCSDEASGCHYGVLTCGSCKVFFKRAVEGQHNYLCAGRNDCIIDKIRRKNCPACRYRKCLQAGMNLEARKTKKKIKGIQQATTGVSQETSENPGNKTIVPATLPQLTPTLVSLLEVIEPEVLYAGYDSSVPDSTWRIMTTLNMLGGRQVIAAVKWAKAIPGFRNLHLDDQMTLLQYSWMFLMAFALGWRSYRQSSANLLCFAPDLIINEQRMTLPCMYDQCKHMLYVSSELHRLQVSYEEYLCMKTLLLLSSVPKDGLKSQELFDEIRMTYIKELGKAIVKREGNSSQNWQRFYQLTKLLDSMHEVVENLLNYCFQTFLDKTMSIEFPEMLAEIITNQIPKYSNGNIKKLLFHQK
Method in brief: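 Cells: GR-bla HeLa, endogenous GR with stably integrated GRE-beta-lactamase reporter. Treatment 18 h, 37 C, compounds delivered in DMSO. Detection via LiveBLAzer B/G FRET substrate, 2 h RT, fluorescence intensity.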

[19] = target: Glucocorticoid receptor (Homo sapiens) (UniProt P04150); assay: qHTS assay to identify small molecule antagonists of the glucocorticoid receptor (GR) signaling pathway (AID 720692; active means well fitted inhibition curve with a large enough effect in the signal ratio in the repeat runs, not every such curve was filed as active; the % refers to the signal ratio)
Method in brief: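 Quantitative HTS in antagonist format: HeLa cells expressing endogenous GR and a stably integrated GRE-bla reporter, stimulated with 5 nM dexamethasone (final) alongside test compounds for 18 h.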

[20] = qHTS assay for identifying genotoxic compounds that show differential cytotoxicity against isogenic chicken DT40 cell lines with known DNA damage response pathways - wild type cell line (AID 743012); further: potency means the concentration at half of the fitted maximal effect; nearly all actives have a fitted effect of over 60% in size
Method in brief: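 Luminescent ATP viability signal (CellTiter-Glo, 30 min RT) recorded after wild type DT40 cells were incubated with compounds for 40 h at 37 C/5% CO2.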

[21] = qHTS assay for identifying genotoxic compounds that show differential cytotoxicity against isogenic chicken DT40 cell lines with known DNA damage response pathways - Rev3 mutant cell line (AID 743014); further: potency means the concentration at half of the fitted maximal effect; nearly all actives have a fitted effect of over 55% in size
[22] = qHTS assay for identifying genotoxic compounds that show differential cytotoxicity against isogenic chicken DT40 cell lines with known DNA damage response pathways - Rad54/Ku70 mutant cell line (AID 743015); further: potency means the concentration at half of the fitted maximal effect; nearly all actives have a fitted effect of over 60% in size
[23] = qHTS assay to identify small molecule antagonists of the androgen receptor (AR) signaling pathway - cell viability counter screen (AID 743033; further: nearly all actives have a fitted effect of over 45% in size)
[24] = qHTS assay to identify small molecule antagonists of the androgen receptor (AR) signaling pathway using the MDA cell line - cell viability counter screen (AID 743041; further: nearly all actives have a fitted effect of over 45% in size)
Method in brief: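 Cytotoxicity counter screen: MDA-kb2 AR-luc cells, compound + R1881, 16 h, 37C, 0% CO2; CellTiter-Fluor added at 15.5 h, fluorescence read after 30 min.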

[25] = tested on: thyroid hormone receptor (rat, GH3 cells); assay: qHTS assay to identify small molecule agonists of the thyroid receptor (TR) signaling pathway (AID 743066; calls by dose curve)
[26] = target: Estrogen receptor (Homo sapiens) (UniProt P03372); assay: qHTS assay to identify small molecule antagonists of the estrogen receptor alpha (ER-alpha) signaling pathway (AID 743069; active means well fitted curve in the direction sought with a large enough effect in the signal ratio in the repeat runs, not every such curve was filed as active; the % refers to the signal ratio)
Estrogen receptor (Homo sapiens), sequence (P03372 whole entry, looked up): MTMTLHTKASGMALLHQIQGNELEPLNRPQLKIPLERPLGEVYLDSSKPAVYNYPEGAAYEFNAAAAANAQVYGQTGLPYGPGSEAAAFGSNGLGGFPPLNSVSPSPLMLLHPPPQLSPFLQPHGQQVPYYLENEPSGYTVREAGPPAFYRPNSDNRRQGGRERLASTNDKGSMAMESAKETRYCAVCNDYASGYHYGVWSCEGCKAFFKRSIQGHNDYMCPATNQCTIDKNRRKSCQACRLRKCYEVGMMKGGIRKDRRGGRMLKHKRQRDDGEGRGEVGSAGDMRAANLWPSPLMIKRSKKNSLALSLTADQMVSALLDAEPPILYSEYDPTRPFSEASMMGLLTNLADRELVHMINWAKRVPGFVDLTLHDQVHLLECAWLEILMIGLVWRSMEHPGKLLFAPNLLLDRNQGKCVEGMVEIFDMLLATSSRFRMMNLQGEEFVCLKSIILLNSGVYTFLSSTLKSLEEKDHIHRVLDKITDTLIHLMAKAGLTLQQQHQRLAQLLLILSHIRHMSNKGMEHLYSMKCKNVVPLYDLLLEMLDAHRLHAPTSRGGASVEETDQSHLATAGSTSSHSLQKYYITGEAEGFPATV
Method in brief: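 Beta-lactamase FRET fluorescence is read after 2 hr at room temperature with LiveBLAzer B/G substrate. Before that, ER-alpha-bla HEK293 cells sit 4 hr after plating, then receive compound plus 17beta-estradiol and incubate 18 hr at 37C.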

[27] = qHTS assay to identify small molecule antagonists of the estrogen receptor alpha (ER-alpha) signaling pathway - cell viability counter screen (AID 743074; calls by dose curve;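 further: HEK293 cells carrying ER-alpha-UAS-bla reporter stimulated with 17beta-estradiol; nearly all actives have a fitted effect of over 45% in size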)
[28] = target: Estrogen receptor (Homo sapiens) (UniProt P03372); assay: qHTS assay to identify small molecule agonists of the estrogen receptor alpha (ER-alpha) signaling pathway (AID 743075; calls by dose curve;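 further: HEK293 GripTite cells with ER-alpha and UAS-driven beta-lactamase reporter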)
[29] = target: Estrogen receptor (Homo sapiens) (UniProt P03372); assay: qHTS assay to identify small molecule agonists of the estrogen receptor alpha (ER-alpha) signaling pathway using the BG1 cell line (AID 743079); further: potency means the concentration at half of the fitted maximal effect; nearly all actives have a fitted effect of over 20% in size
[30] = qHTS assay to identify small molecule antagonists of the estrogen receptor alpha (ER-alpha) signaling pathway using the BG1 cell line (AID 743080; calls by dose curve; further: series mostly up to about 70 µM; nearly all actives have a fitted effect of over 25% in size)
Method in brief: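 Antagonist mode: compounds in DMSO were pinned onto BG1-Luc-4E2 cells alongside 17beta-estradiol agonist, incubated 21.5 h, and ERE-driven luciferase measured with ONE-Glo. Cytotoxicity was multiplexed using CellTiter-Fluor fluorescence.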

[31] = qHTS assay to identify small molecule antagonists of the estrogen receptor alpha (ER-alpha) signaling pathway using the BG1 cell line - cell viability counter screen (AID 743081);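 further: compound given together with 17beta-estradiol as the ER stimulus; series mostly up to about 70 µM; nearly all actives have a fitted effect of over 45% in size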
Aromatase (Homo sapiens) = Aromatase (Homo sapiens) (UniProt P11511); assay: qHTS assay to identify aromatase inhibitors (AID 743083); further: series mostly up to about 70 µM; nearly all actives have a fitted effect of over 55% in size
Aromatase (Homo sapiens), sequence (P11511 whole entry, looked up): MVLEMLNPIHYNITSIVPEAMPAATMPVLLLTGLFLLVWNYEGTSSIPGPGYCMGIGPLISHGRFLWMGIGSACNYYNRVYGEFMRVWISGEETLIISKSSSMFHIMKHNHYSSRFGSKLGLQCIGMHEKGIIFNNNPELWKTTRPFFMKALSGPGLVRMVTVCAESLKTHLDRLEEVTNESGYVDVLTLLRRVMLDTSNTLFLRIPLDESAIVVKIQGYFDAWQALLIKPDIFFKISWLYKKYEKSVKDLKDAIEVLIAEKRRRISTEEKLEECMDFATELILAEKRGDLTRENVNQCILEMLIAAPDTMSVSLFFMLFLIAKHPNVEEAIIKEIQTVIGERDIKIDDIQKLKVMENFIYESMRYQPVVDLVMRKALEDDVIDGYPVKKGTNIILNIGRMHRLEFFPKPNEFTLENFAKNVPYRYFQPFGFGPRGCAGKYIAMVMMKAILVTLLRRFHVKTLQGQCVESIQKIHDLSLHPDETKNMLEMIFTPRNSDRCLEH

[32] = qHTS assay to identify aromatase inhibitors - cell viability counter screen (AID 743084);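 further: cells stimulated with testosterone during compound exposure; nearly all actives have a fitted effect of over 55% in size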
[33] = target: Aryl hydrocarbon receptor (Homo sapiens) (UniProt P35869); assay: qHTS assay to identify small molecule that activate the aryl hydrocarbon receptor (AhR) signaling pathway (AID 743085);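 further: HG2L7.5c1 human HepG2 liver cells with stably integrated DRE-driven firefly reporter; series mostly up to about 70 µM; nearly all actives have a fitted effect of over 15% in size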
Aryl hydrocarbon receptor (Homo sapiens), sequence (P35869 whole entry, looked up): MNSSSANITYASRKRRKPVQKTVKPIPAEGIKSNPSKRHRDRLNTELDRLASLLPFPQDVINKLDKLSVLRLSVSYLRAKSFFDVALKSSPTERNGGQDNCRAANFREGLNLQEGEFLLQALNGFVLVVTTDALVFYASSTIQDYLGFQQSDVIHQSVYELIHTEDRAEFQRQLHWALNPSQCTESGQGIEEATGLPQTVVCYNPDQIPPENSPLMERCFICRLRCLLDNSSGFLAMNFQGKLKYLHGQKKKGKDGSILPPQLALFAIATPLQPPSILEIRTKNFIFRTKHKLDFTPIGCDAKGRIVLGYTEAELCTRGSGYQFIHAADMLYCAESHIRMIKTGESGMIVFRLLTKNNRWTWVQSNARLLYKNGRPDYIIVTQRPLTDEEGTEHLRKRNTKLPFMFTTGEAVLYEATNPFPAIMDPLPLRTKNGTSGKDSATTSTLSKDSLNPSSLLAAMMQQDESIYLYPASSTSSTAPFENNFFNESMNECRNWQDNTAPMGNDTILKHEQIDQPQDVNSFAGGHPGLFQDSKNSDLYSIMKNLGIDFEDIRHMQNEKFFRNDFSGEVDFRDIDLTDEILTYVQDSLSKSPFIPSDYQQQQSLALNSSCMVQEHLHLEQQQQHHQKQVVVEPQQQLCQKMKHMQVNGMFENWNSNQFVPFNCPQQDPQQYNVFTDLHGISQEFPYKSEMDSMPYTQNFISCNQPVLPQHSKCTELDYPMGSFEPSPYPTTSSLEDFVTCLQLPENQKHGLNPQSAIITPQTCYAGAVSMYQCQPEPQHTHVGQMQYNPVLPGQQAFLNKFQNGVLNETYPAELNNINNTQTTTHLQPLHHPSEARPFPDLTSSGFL
Method in brief: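 Cell line HG2L7.5c1 (human hepatoma, 20× DRE-luc). Plated, 5 h 37C, compound/DMSO added, 24 h 37C. CellTiter-Fluor 30 min 37C → fluorescence; then ONE-Glo 30 min RT → luminescence.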

[34] = qHTS assay to identify small molecule that activate the aryl hydrocarbon receptor (AhR) signaling pathway - cell viability counter screen (AID 743086)
Method in brief: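 HepG2-AhR-luc (HG2L7.5c1) cells, 4000/well, treated 24 h at 37 C with compound; viability measured as CellTiter-Fluor fluorescence after 30 min in the same wells as the luciferase read.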

[35] = target: Peroxisome proliferator-activated receptor gamma (Homo sapiens) (UniProt P37231); assay: qHTS assay to identify small molecule agonists of the peroxisome proliferator-activated receptor gamma (PPARg) signaling pathway (AID 743094; active means well fitted activation curve with a large enough effect in the signal ratio in the repeat runs, not every such curve was filed as active; the % refers to the signal ratio)
Peroxisome proliferator-activated receptor gamma (Homo sapiens), sequence (P37231 whole entry, looked up): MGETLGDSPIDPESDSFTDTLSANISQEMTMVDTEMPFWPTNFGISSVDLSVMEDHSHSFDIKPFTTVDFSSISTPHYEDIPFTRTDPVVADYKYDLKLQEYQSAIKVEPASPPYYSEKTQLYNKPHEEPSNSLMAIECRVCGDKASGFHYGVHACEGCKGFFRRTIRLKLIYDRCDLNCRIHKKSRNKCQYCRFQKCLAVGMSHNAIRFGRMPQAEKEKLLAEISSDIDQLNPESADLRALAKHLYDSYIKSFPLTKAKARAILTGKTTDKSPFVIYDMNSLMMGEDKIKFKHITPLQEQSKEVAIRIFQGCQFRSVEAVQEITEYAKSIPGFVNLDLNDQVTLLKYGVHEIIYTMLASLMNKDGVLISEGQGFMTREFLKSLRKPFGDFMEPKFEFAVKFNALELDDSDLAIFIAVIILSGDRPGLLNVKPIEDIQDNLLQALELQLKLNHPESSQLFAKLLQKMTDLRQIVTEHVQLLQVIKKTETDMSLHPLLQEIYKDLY
Method in brief: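 Reporter activation was scored by fluorescence of cleaved LiveBLAzer B/G substrate (1 h, room temperature) in PPARg-bla HEK293H cells previously treated 17 h at 37C with DMSO-dissolved compounds.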

[36] = qHTS assay to identify small molecule antagonists of the estrogen related receptor (ERR) signaling pathway - cell viability counter screen (AID 1224818);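 further: series mostly up to about 46 µM; viability measured after 17.5 h of compound exposure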
Method in brief: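 Quantitative high-throughput viability counter screen in ERR cells. Compounds (DMSO) incubated 17.5 h at 37 C; read-out was CellTiter-Fluor fluorescence.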

[37] = qHTS assay to identify small molecule antagonists of the estrogen related receptor (ERR) signaling pathway (AID 1224819;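 further: luminescence from an ERR-driven luciferase reporter measured with One-Glo reagent; series mostly up to about 46 µM; nearly all actives have a fitted effect of over 50% in size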)
Method in brief: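 ERR reporter cell line (NTP) plated at 2,000 cells/well, settled 6 h at 37C/5% CO2, then exposed to LOPAC compounds for 18 h at 37C. One-Glo luciferase luminescence read after 30 min at room temperature.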

[38] = tested on: estrogen-related receptor alpha (ERRalpha) with PGC-1alpha coactivator, human; assay: qHTS assay to identify small molecule antagonists of the estrogen related receptor signaling pathway with the pleiotropic PPARgamma coactivator (PGC) (AID 1224821; calls by dose curve;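 further: series mostly up to about 46 µM; lower luminescence signal means antagonism of PGC/ERR signalling; nearly all actives have a fitted effect of over 50% in size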)
Method in brief: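 PGC/ERR reporter cells; 6 h pre-incubation 37 C/5% CO2; pin-tool compound in DMSO, 18 h 37 C; One-Glo added, 30 min RT; luminescence read. qHTS antagonist mode.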

[39] = qHTS assay to identify small molecule antagonists of the estrogen related receptor signaling pathway with the pleiotropic PPARgamma coactivator (PGC) cell viability counter screen (AID 1224822; further: series mostly up to about 46 µM)
Method in brief: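 Cytotoxicity in the PGC/ERR cell line is assessed with CellTiter-Fluor, read as fluorescence intensity 30 min after reagent addition, following 17.5 h compound treatment at 37 C.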

[40] = qHTS assay to identify small molecule agonists of the estrogen related receptor signaling pathway with the pleiotropic PPARgamma coactivator (PGC) (AID 1224823)
Method in brief: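 Luminescence readout (One-Glo, 30 min RT) from PGC/ERR cell line treated 18 h at 37 C with pin-tool-delivered DMSO compound solutions; cells plated 6 h before dosing. Quantitative HTS format.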

[41] = qHTS assay to identify small molecule phospholipidosis (PLD) inducers (AID 1259344; active means well fitted curve in the direction sought with a large enough effect; an effect the other way counts as inactive or inconclusive)
Method in brief: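 Read-out is LipidTOX Red fluorescence (ex 595/em 615) imaged in HepG2 cells after 24 h compound exposure at 37 C, with Hoechst nuclear counterstain (ex 352/em 461) allowing per-cell normalisation.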

[42] = target: Nuclear receptor subfamily 1 group I member 2 (Rattus norvegicus) (UniProt Q9R1A7); assay: Rat pregnane X receptor (rPXR) activation by small molecules, qHTS assay (AID 1346983); conditions: rPXR luciferase reporter cells, One-Glo luminescence, 24 h; max activation: active compounds read high; further: nearly all actives have a fitted effect of over 20% in size
Nuclear receptor subfamily 1 group I member 2 (Rattus norvegicus), sequence (Q9R1A7 whole entry, looked up): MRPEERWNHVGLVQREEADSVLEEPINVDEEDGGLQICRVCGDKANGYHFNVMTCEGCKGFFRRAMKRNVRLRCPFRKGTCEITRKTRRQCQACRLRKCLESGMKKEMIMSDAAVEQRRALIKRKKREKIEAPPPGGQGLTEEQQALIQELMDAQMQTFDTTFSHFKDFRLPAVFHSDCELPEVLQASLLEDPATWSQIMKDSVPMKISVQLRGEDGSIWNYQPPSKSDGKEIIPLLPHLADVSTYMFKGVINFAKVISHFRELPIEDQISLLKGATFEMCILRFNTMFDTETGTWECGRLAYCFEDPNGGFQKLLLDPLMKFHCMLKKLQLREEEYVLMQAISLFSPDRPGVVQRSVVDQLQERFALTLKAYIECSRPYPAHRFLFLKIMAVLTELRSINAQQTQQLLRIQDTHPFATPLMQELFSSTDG
Method in brief: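 Cell-based rPXR activation assay: rPXR cells, 2,000 per well, rested 5hr at 37 C, then exposed to compounds in DMSO for 24 hr at 37 C. Luciferase activity read by One-Glo luminescence after 30 min at room temperature.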

[43] = target: Nuclear receptor subfamily 1 group I member 2 (Homo sapiens) (UniProt O75469); assay: CYP3A4 induction through human pregnane X receptor (PXR) by small molecules, qHTS assay (AID 1346984); further: nearly all actives have a fitted effect of over 40% in size
Method in brief: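 Induction measured in HepG2-based DPX-2 cells co-expressing human PXR and a CYP3A4 promoter-driven luciferase. After a 24-hour compound exposure, cells received CYP3A4 luciferin substrate at 3uM final for 3 hours, and light output was then recorded.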

Structure (SMILES): CC(C)NC(C)Cc1ccc(I)cc1 (centres undefined)
- Potency [1]: inactive
- Potency [2]: inactive
- Potency [3]: inactive
- Potency [4]: inactive
- Potency [5]: inactive
- outcome [6]: inactive
- Potency [7]: inactive
- Potency [8]: inactive
- outcome [9]: inactive
- Potency [10]: inactive
- Potency [11]: inactive
- Potency [12]: inactive
- outcome [13]: inactive
- outcome [14]: inactive
- Potency [15]: inactive
- Potency [16]: inactive
- Potency [17]: inactive
- Potency [18]: inactive
- Potency [19]: inactive
- Potency [20]: 26.6 µM (active)
- Potency [21]: 1.68 µM (active)
- Potency [22]: 13.3 µM (active)
- Potency [23]: inactive
- Potency [24]: inactive
- Potency [25]: inactive
- Potency [26]: inactive
- Potency [27]: inactive
- Potency [28]: inactive
- Potency [29]: 21.1 µM (active)
- Potency [30]: inactive
- Potency [31]: inactive
- Potency (Aromatase (Homo sapiens)): inactive
- Potency [32]: inactive
- Potency [33]: inactive
- Potency [34]: inactive
- Potency [35]: inactive
- Potency [36]: inactive
- Potency [37]: inactive
- Potency [38]: inactive
- Potency [39]: inactive
- Potency [40]: inactive
- Potency [41]: inactive
- max activation [42]: -3.06%
- Potency [43]: inactive
